Data published in paper PMC4336329 (PLoS ONE, 2015).
Screen size: about 310,000 compounds; about 14,000 (4.5%) showed an effect of 50% or more. Effects have a minus sign here. What follows is part of a selection rich in strong results, with near analogues and random picks from the rest.

Molecular target: human ether-à-go-go-related gene (hERG) potassium channel (human, UniProt Q12809)
Experiment: primary screen, population patch clamp on CHO cells stably expressing hERG; higher = less effect of the substance
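Also: peak tail current of the secondary pulse compared with the same well before compound.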

human ether-à-go-go-related gene (hERG) potassium channel, sequence (Q12809 whole entry, looked up): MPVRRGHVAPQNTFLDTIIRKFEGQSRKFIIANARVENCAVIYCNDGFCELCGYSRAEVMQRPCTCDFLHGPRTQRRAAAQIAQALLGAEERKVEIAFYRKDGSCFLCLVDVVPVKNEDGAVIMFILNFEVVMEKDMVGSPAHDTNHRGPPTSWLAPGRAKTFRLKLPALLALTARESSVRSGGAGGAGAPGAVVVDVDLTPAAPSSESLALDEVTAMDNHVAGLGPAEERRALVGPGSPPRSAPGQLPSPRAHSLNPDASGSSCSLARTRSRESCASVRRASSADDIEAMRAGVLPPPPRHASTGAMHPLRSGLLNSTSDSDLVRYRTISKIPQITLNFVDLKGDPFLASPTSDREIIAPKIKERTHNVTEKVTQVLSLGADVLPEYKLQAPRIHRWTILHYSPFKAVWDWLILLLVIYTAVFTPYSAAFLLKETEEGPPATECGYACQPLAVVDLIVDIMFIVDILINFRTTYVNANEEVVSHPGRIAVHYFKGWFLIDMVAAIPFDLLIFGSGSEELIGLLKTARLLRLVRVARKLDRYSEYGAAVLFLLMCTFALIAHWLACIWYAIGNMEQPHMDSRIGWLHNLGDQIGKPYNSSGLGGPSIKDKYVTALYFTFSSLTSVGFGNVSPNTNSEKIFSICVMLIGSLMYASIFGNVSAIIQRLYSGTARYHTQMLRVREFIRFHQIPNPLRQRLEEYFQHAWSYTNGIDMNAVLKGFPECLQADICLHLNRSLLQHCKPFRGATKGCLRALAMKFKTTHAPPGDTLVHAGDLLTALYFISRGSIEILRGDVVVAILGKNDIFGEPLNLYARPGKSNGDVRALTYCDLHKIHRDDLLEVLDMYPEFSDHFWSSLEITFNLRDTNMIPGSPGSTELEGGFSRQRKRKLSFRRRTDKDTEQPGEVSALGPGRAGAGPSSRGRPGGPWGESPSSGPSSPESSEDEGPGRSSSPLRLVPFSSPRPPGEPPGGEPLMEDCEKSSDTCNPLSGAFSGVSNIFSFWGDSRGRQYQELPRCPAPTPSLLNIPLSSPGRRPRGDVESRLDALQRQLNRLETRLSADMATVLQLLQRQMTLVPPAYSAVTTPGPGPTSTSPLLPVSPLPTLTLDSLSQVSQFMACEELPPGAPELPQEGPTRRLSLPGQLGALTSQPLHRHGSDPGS

SMILES | hERG current change (%, negative = inhibition) at 10uM
c1cc2c(cc1Oc1nc(N3CCOCC3)nc(N3CCOCC3)n1)OCO2 | 3.77%
CCN1CCN(c2ncnc3sc(C)c(-c4ccccc4)c23)CC1 | -57.1%
CCCc1nc(Nc2nc3ccccc3o2)nc(C)c1C(=O)OCC | -18.3%
O=[N+]([O-])c1cc(CN2CCCCCC2)ccc1O | 9.47%
CCOCCN1CCN(c2nnc3n2-c2ccc(Cl)cc2C(c2ccccc2Cl)=NC3)CC1.O=CO | -76.5%
O=C(CSc1nc2ccccc2n1Cc1ccccc1)N/N=C/c1ccco1 | -60.7%
C=CCOC(=O)C1=C[C@@H](c2ccc(Br)cc2)C[C@@H](OCc2ccc(CO)cc2)O1 | -14.7%
CCOc1ccc(CN2CCN(C/C=C/c3ccc(OC)cc3)CC2CCO)cc1 (stereo not drawn) | -88.7%
COCCn1c(C)cc(C(=O)Cn2nc(C(=O)O)c3ccccc3c2=O)c1C | -3.4%
CCN(CC)c1ccc(C(=O)NC(=S)Nc2cc(S(=O)(=O)N3CCOCC3)ccc2-n2cncn2)cc1 | -7.1%
CCOn1c(=O)c(=O)n(OC)c2ccccc21 | -6.73%
Cc1ccc(OCC(=O)N2CCN(c3nnc(-c4ccc(C)cc4)c4ccccc34)CC2)cc1 | -49.3%
O=[N+]([O-])c1ccccc1/C=N/NC1=NS(=O)(=O)c2ccccc21 | -1.94%
CCN1C(=NCCOC)N[C@@H](c2cccs2)C(C(=O)OC)=C1C | -5.96%
O=C(Oc1c(Cl)cc(Cl)c2cccnc12)c1cccs1 | 1.95%
CN(CCc1cn[nH]c1)Cc1nc(C(c2ccccc2)c2ccccc2)no1 | -38.5%
CCOc1ccc(N(CC(=O)NCC2CCCO2)S(=O)(=O)c2ccc(C)cc2)cc1 (stereo not drawn) | -10.3%
Cc1ccc(-c2cc(C(=O)NCCCN3CCOCC3)c3ccccc3n2)cc1C | 0.698%
Cc1csc(NC(=O)Cc2ccccc2[N+](=O)[O-])n1 | 8.85%
O=C(NCCc1c[nH]c2ccccc12)/C(=C/c1cccnc1)NC(=O)c1cccs1 | -19.1%
C=CCc1cc(Cl)ccc1OCCOCCNC(C)CC.O=C(O)C(=O)O (stereo not drawn) | -69.2%

SMILES | hERG current change (%, negative = inhibition) at 10uM
Nc1c(C(=O)NC2CCCC2)c2nc3ccccc3nc2n1CC1CCCO1 (stereo not drawn) | -4.67%
O=C(O)CNC(=S)N(Cc1ccccc1F)C1CCCCC1 | 0.581%
CN(C)CCN(Cc1ccccc1)c1ccnc(N(C)C)c1C#N | -26.7%
CCCc1cc(NCCCCO)n2c(nc3ccccc32)c1C#N | -53.1%
CCc1ccc(CN2CCC(N3CCC(C(=O)N4CCCC4)CC3)CC2)o1 | -70%
O=C(CCNC(=O)c1ccccc1Cl)Nc1cc(S(=O)(=O)N2CCOCC2)ccc1N1CCCC1 | -8.58%
CCC(c1nnnn1Cc1ccco1)N1CCN(C(=O)c2ccco2)CC1.Cl (stereo not drawn) | -20.6%
O=C(Nc1ccccc1)N1CCC(O)(c2cccc(C(F)(F)F)c2)CC1 | -6.72%
Cc1ccc([C@@H]2[C@@H]3C(=O)N(C)C(=O)[C@@H]3[C@]3(Cc4ccccc4)C(=O)N(CCO)CC(=O)N23)o1 | 0.221%
CN(C(=O)COC(=O)c1cn(-c2ccccc2)nc1-c1ccccc1)C1CCS(=O)(=O)C1 (stereo not drawn) | -16.6%
Cl.O=C(CN1CCN(c2cccc(C(F)(F)F)c2)CC1)Nc1cccc(C(F)(F)F)c1 | -1.14%
O=C(CC(CC(=O)c1ccccc1)c1ccccc1)c1ccccc1 | 0.181%
CCCCN=Cc1sc2ccc(OCC)cc2c1O | 3.66%
Cc1ccc(C2=NN(CC(=O)NCCN(C)C)C(=O)CC2)cc1 | -44.9%
C[C@@H]1NC(=O)c2cc([N+](=O)[O-])cc(I)c2NCCCC[C@@H](C(N)=O)NC(=O)[C@H](CCC(=O)O)NC1=O | -9.34%
CC(C)Cc1nc2oc3c(NCC(C)O)ncnc3c2c2c1CCCC2 (stereo not drawn) | -7.54%
CCOC(=O)C1(CCOC)CCN(Cc2ccc(C3CCCCO3)s2)CC1 (stereo not drawn) | -21.4%
Cc1occc1-c1nnc(SCC(=O)Nc2nccs2)n1CCc1ccccc1 | -60.3%
CN(C)C(=C(C#N)C#N)N1CCN(c2ccc(Cl)c(Cl)c2)CC1 | -63.2%
Cn1c(SCC(=O)c2cccs2)nnc1-c1ccco1 | 11.8%
O=C(NCCCc1ccccc1)C(=O)NCC1OCCN1S(=O)(=O)c1cc(F)ccc1F (stereo not drawn) | -15%
